Compound activity as filed in PubChem BioAssay.
hcDAF-12 act = activates DAF-12 receptor from parasite H. contortus | HEK293 hcDAF-12 lit1-tk-luc reporter, luminescence; 0% DMSO, 100% Δ7-dafachronic acid | activation, % at 6.8 µM | hit rate 1.4% among 370,000;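 active means activation above the mean of all tested compounds plus 3 SD, cut at about 5.5% in these data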
ssDAF12 agonist = activators of S. stercoralis DAF-12 nuclear receptor; HEK293 ssDAF-12/GRIP1 lit1-tk-luc reporter, luminescence; % of 3 µM dafachronic acid response; AID 652126; activation, % at 6.8 µM; hit rate 1% among 370,000;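 active means activation above the mean over all tested compounds plus 3 SD, cut at about 0.9% in these data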
DAX1 inh-1 = blocks DAX1 repression of SF-1 activated StAR promoter | HEK293T StAR-luciferase reporter, SF-1/DAX-1 repression relief | inhibition, % at 6.8 µM | hit rate 1.1% among 370,000;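 active means inhibition above the mean over all tested compounds plus 3 SD, cut at about 3.6% in these data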;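 further: higher inhibition means more luminescence from relief of DAX-1 repression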
hgDAF-12 ag = hgDAF-12 agonism, primary luciferase screen; HEK293 GAL4-hgDAF12 UAS-luciferase reporter, agonist luminescence; normalized to butyrate control; activation, % at 6.8 µM; hit rate 1.8% among 370,000; AID 687014;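 active means activation above a cutoff set at the mean of all screened compounds plus 3 SD, cut at about 10% in these data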
DAX1 inh-2 = NR0B1 (DAX1) inhibition. P51843. HEK293 Gal4-DAX1 luciferase reporter, luminescence. inhibition, % at 6.75 µM. hit rate 0.99% among 340,000. AID 504766;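 active means inhibition above the mean over all tested compounds plus 3 SD, cut at about 4.2% in these data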;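 further: inhibition shows as a rise in luminescence from relieved DAX1 repression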
Target sequence (P51843 207-470 limits assumed): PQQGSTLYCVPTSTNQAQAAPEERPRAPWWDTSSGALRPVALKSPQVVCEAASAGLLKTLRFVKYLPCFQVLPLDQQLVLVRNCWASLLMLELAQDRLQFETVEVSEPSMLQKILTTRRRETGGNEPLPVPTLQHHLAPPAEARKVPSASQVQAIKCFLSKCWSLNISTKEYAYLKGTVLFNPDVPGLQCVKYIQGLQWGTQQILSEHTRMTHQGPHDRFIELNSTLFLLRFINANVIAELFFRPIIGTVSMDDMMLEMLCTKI
Numbers stand for hits; n = inactive; x = no result shown. This is a sample that favours compounds with a hit; in the whole collection about 4.1% have one here.

SMILES	hcDAF-12 act	ssDAF12 agonist	DAX1 inh-1	hgDAF-12 ag	DAX1 inh-2
COc1cc2c(c(OC)c1OC)-c1ccc(NC(=O)c3ccc(F)cc3)c(=O)cc1[C@@H](NC(C)=O)CC2	n	n	n	n	n
CC(NCc1ccco1)C(=O)N1CCN(Cc2ccccc2F)CC1 (stereo unspecified)	n	n	n	n	x
CNS(=O)(=O)c1cccc(C(=O)NCC2(N3CCCCC3)CCCCC2)c1	n	n	n	n	n
O=C(NCCc1ccccc1)OCc1cn(-c2ccc(Cl)cc2)nn1	n	n	n	n	x
Nc1cc(=O)[nH]c(SCC(=O)Nc2ccc(S(=O)(=O)N3CCCC3)cc2)n1	n	n	n	n	4.3
NNC(=O)c1ccc2c(c1)S(=O)(=O)NNC2=O	n	n	n	10.8	n
CC(C)NC(=O)NC1CCN(CC(=O)Nc2ccc3c(c2)OCCO3)CC1	n	n	n	n	x
COc1ccc(-c2cn3cc(C(=O)NN)ccc3n2)cc1	n	n	n	11.6	n
Cc1c(C(=O)Nc2cc(F)cc(F)c2)cnn1-c1ccccc1	n	n	n	n	n
CCOc1ccc(OCC)c(NC(=O)c2ccc(CNc3c(N4CCCC4)c(=O)c3=O)cc2)c1	n	n	n	n	6.3
Cn1c(SCc2ccccc2)nc2c1c(=O)[nH]c(=O)n2C	n	n	n	n	n
CCC(=O)Nc1ccc2c(c1)ncn2C	n	n	n	n	n
CSCCC(NS(=O)(=O)c1ccc2c(c1)oc(=O)n2C)C(=O)NC1CCN(Cc2ccccc2)CC1 (stereo unspecified)	6.4	n	n	n	n
CSc1nc2ccc(NC(=O)COc3ccccc3F)cc2s1	n	n	3.7	n	n
O=c1c2cc3cc(Cl)ccc3nc2ncn1Cc1ccc(Oc2ccccc2)cc1	5.9	n	n	n	x
CC1Cc2ccccc2N1C(=O)CSc1nc2ccccc2s1 (stereo unspecified)	n	n	n	n	n
Cc1cc(-c2c(C)[nH]n(-c3ccccc3)c2=O)n(-c2ccccc2)n1	n	n	n	n	n
CCOC(=O)C1CCN(C(=O)CSc2ccc(Cl)cc2)CC1	n	n	n	n	n
Cc1cc(NCCCN2CCOCC2)n2ncc(-c3ccccc3)c2n1	6.0	1.3	n	11	n
C/C(=N\NC(=O)c1ccc(Cn2cc(Br)cn2)o1)c1ccc(NC(=O)c2ccoc2C)cc1	n	n	4.4	n	n
Cc1ccccc1C(=O)NC1CCCCN(Cc2cccc(C(F)(F)F)c2)C1=O (stereo unspecified)	n	n	n	n	x
O=C(CSc1cccs1)Nc1ccc2ccccc2c1	n	n	n	n	n
COCc1cc(N2CCNC[C@H]2C)ccc1N1CCN(Cc2ccccc2)[C@H](C)C1	n	n	n	n	x
Cc1ccc(CNC(=O)c2cccc(OCc3c(C)noc3C)c2)cc1	n	n	n	n	6.8
O=C(OCCN1CCCC12CCC(c1ccccc1)CC2)c1ccccc1 (stereo unspecified)	n	n	n	n	x
SMILES	hcDAF-12 act	ssDAF12 agonist	DAX1 inh-1	hgDAF-12 ag	DAX1 inh-2
COC(C(=O)NNC(=O)Cc1ccc(Cl)cc1)c1ccccc1 (stereo unspecified)	n	n	n	n	4.3
O=C(NNC(=O)[C@@H]1CCCC[C@@H]1C(=O)O)c1cccs1	n	n	n	n	n
COc1ccc(Nc2cc(C)nc3nc(C)nn23)cc1Cl	n	n	n	n	4.6
COC(=O)C1CN(Cc2cn(CCC3OCCO3)nn2)CCS(=O)(=O)N1Cc1ccccc1 (stereo unspecified)	n	n	n	n	x
Cc1nn(-c2ccccc2)c2sc(C(=O)N3CCC4(CC3)OCCO4)cc12	n	n	n	n	x
Cc1ccc(-c2cccc3[nH]cc(C)c23)s1	n	n	n	n	x
COC(=O)c1cc2c(c3c4cc(C#N)ccc4n(S(=O)(=O)c4ccc(C)cc4)c13)C(=O)N(C)C2	n	n	n	n	x
Cc1cc(C)c2c(N)c3ccccc3nc2n1	18	4.0	n	11	n
Cc1csc(NC(=O)c2ccc(COc3ccc(Cl)c(Cl)c3)o2)n1	n	n	n	n	x
CN(C)CCCNc1cc(-c2ccccc2)nc2cc(-c3cccc(F)c3)nn12	n	n	n	n	n
CCC(=O)Nc1ccc(NC(=S)NC(=O)c2cc3ccccc3o2)cc1	n	n	n	n	n
Clc1cccc(N=NN2CCOCC2)c1Cl	n	1.7	n	n	n
COc1ccc(/C=N/S(=O)(=O)c2cccs2)cc1	n	3.0	n	n	n
COc1ccc2cc(-c3cn(C(=O)N(c4ccccc4)c4ccccc4)nn3)ccc2c1	n	n	x	n	x
CCOc1ccc(NC(=O)Nc2ccc3nsnc3c2)cc1	n	n	n	n	n
Cc1ccc(-c2nnc(SCC(=O)NNC(=S)Nc3ccccc3)n2C2CCCCC2)cc1	n	n	n	n	x
Fc1ccc(NC(=S)Nc2cccc3ccccc23)cc1	5.7	n	n	n	n
S=C(c1ccc(-c2ccc(Br)cc2)o1)N1CCOCC1	n	n	n	12	x
O=C(NCc1ccccn1)Nc1ccc(Br)cc1Cl	n	n	5.2	n	n
COc1ccc(NC(=O)c2cc3ccccc3cc2OC)cc1OC	n	n	n	n	n
COc1ccc2c(c1)S/C(=C\C(=O)c1ccncc1)N2C	n	n	n	11.7	n
Cn1c(N/N=C/c2c[nH]c3ccccc23)nc2ccccc21	5.6	n	n	n	n
CCOc1ccc(OCC)c(NC(=O)CCSCCc2ccccn2)c1	n	n	n	n	4.3
CN(NC1OC(=O)c2ccccc21)c1ncc(Cl)cc1C(F)(F)F (stereo unspecified)	n	n	n	n	x
O=c1cc(-c2ccccc2)nc(/C=C/c2ccccc2)[nH]1	n	n	n	n	5.6
CCOc1ncccc1C(=O)NCc1ccccc1Cl	n	n	n	n	5.7
O=C(C1CCCN(S(=O)(=O)c2ccccc2F)C1)N1CCN(Cc2ccccc2)CC1 (stereo unspecified)	n	n	n	n	x
O=P(c1ccccc1)(c1ccccc1)C(O)c1ccccn1 (stereo unspecified)	n	1.2	n	n	x
CC1=C(C(=O)OCC2CCCO2)C(c2coc3ccc(Cl)cc3c2=O)C2=C(CCCC2=O)N1 (stereo unspecified)	n	n	n	n	8.9
